Screens (PubChem BioAssay)
CHO-K1 Ca antag: nonselective inhibitor or artifact in parental CHO-K1 cells; ATP-induced calcium, Fluo-8 fluorescence; actives 0.6% (n = 360,000); inhibition, % at 3 µM;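 active means inhibition above a per-plate cutoff, the plate's mean sample inhibition plus 3 SD, cut at about 24% in these data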;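 further: 0% = DMSO plus EC80 ATP and 100% = DMSO alone without ATP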
M1 PAM parental: M1 PAM counterscreen hit in parental CHO-K1 cells | ATP EC20, Fluo-8 calcium fluorescence; 0% at ATP EC20, 100% at ATP max | activation, % at 3 µM | actives 0.02% (n = 360,000) | AID 602247;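 active means activation above the run cutoff, the mean activation of all test compounds plus 3 SD, cut at about 40% in these data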;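 further: peak over basal fluorescence ratio in a 140 s read after ATP addition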
M1 ag: activates human CHRM1 receptor; P11229; CHO-K1 hM1, Fluo-8 calcium fluorescence, agonist mode; 0% DMSO, 100% acetylcholine EC100; activation, % at 3 µM; actives 0.33% (n = 360,000); AID 588814;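 active means activation above the run's mean compound activation plus 3 SD, cut at about 16% in these data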;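 further: peak over basal fluorescence ratio within a 140 s kinetic read after compound addition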
Target sequence (P11229 whole entry, looked up): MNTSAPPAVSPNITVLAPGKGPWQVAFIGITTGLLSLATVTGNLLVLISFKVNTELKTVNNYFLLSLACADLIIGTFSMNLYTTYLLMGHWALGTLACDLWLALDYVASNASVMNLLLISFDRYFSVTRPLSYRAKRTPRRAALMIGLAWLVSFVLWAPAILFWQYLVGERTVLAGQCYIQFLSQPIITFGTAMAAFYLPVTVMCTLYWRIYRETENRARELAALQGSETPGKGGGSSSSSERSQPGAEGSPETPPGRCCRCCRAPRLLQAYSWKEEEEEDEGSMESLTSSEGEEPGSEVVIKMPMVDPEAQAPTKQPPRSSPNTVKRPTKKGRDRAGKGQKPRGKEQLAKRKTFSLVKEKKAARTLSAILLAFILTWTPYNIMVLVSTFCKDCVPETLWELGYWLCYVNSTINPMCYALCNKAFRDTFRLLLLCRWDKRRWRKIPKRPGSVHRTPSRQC
M1 PAM: potentiates human M1 receptor response to acetylcholine. P11229. CHO-K1 hM1, Fluo-8 calcium fluorescence, ACh EC20; 0% = ACh EC20, 100% = maximal ACh. activation, % at 3 µM. actives 0.088% (n = 360,000); in the data active means activation above about 19%, passing the limit was not always enough
CHRM1 antagonist: antagonists of human M1 muscarinic receptor; P11229; CHO-K1 hM1, Fluo-8 calcium fluorescence, ACh EC80 antagonist; inhibition, % at 3 µM; actives 1.3% (n = 360,000);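 active means percent inhibition above its own plate's cutoff, namely the mean of that plate's compound wells plus 3 SD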;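 further: peak over basal fluorescence ratio during 140 s after agonist addition; 0% = ACh EC80 plus DMSO and 100% = DMSO alone without agonist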
CHO-K1 Ca ag: nonselective activator or artifact in parental CHO-K1 cells; actives 0.48% (n = 360,000); activation, % at 3 µM; AID 602248; Fluo-8 calcium fluorescence; scaled to maximal ATP response, vehicle zero; in the data active means activation above about 15%;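 further: untransfected CHO-K1 host cells lacking M1 receptor as counterscreen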
Active calls of the source: *. A selection: hits, their analogues and other compounds. The true share with any hit is near 2.4%.

SMILES | CHO-K1 Ca antag | M1 PAM parental | M1 ag | M1 PAM | CHRM1 antagonist | CHO-K1 Ca ag
Cc1ccc(C(C)C)c(OCCNCCc2ccccc2)c1 | -4 | 28 | -1 | -21 | 30* | 15
Cc1nc(NC(=O)CSc2nc3ccccc3s2)sc1C(=O)N(C)C | -11 | 6 | 1 | 25* | -20 | 3
CSc1nc2c(cc1C#N)CCCCC2 | 17 | -14 | -8 | -26 | 30* | 0
CC(=O)C1=C(c2ccccc2)NC(=S)NC1c1cc(Cl)c(OC(C)C)c(Cl)c1 (stereo unspecified) | 10 | 22 | -1 | 4 | 0 | 24*
Cc1nn(-c2ccccc2)c(C)c1C(=O)OCC(=O)N1c2ccccc2NC(=O)C1(C)C | 19 | 8 | 0 | -9 | 33* | 4
CC(=O)Nc1ccc(S(=O)(=O)NCc2nc(-c3ccccc3Cl)no2)cc1 | -19 | 5 | -2 | 3 | -4 | 2
COc1cccc(C(=O)Nc2cc(C(=O)NCc3ccc(C)cc3)ccc2N2CCC3(CC2)CC(c2cccc(Br)c2)=NO3)c1 | -10 | 6 | -2 | 7 | 3 | 0
CCOC(=O)c1cc(C(C)(C)C)n(CCCN2CCOCC2)c1C | -14 | 17 | -3 | 5 | -10 | 1
CCOC(=O)C1=C(C)N(c2ccccc2)C(=O)NC1c1cccc([N+](=O)[O-])c1 (stereo unspecified) | 0 | 6 | -9 | -23 | 68* | 0
C/C(=N\N1CCCCC1)c1ccccc1O | 1 | 16 | 22* | 5 | 6 | 0
CN(CC(=O)N1CCN(Cc2ccccc2)CC1)C(=O)Cc1ccc(Cl)c(Cl)c1 | -12 | 8 | -4 | 5 | -12 | 4
Cc1ccc(NC(=O)c2ccc(OC(=O)c3ccco3)cc2)cc1 | -15 | 6 | -3 | 5 | -1 | 1
COc1cccc(-c2nn(C)c3sc(C(=O)N4CCN(c5ccccn5)CC4)cc23)c1 | -1 | 14 | -1 | -14 | 22* | 5
Clc1ccc(OCCCN2CCCCC2)c(Br)c1 | 0 | 21 | -8 | -3 | -3 | 6
CC(C(=O)Nc1nc(-c2ccc(F)c(F)c2)cs1)N1C(=O)C2CC=CCC2C1=O (stereo unspecified) | 0 | -1 | -1 | -17 | 31* | 13
N#Cc1cc([N+](=O)[O-])ccc1N1CCN(c2ccccc2O)CC1 | -9 | -8 | -4 | -5 | 9 | 13
O=C(c1ccc(OC2CCN(Cc3ccc(F)cc3)CC2)cc1)N1CCCC1 | -9 | 6 | -6 | -5 | 1 | 2
CCc1nc2c(OCc3ccc(F)c(F)c3)cccn2c1N(C)C(=O)C1CC1 | 6 | -2 | -9 | -10 | 25* | 0
CCC(=O)c1ccc(OCC(=O)N(Cc2nnc(-c3ccccc3Cl)o2)C2CC2)cc1 | -11 | 15 | -6 | 5 | -10 | 3
CCOc1ccc(-c2cnc3n2CCC3)cc1 | -19 | 31 | -5 | -6 | 1 | 0
CCC[C@@H](NS(=O)(=O)c1ccc(C)cc1)C(=O)Oc1ccc2c3c(c(=O)oc2c1)CCC3 | 7 | 12 | 2 | -25 | 38* | 12
C(=C\c1ccccc1)/CN1CCN(C(c2ccccc2)c2nnnn2C2CCCC2)CC1 (stereo unspecified) | -25 | 17 | -5 | -23 | 54* | 2
O=C(COc1ccc2ccccc2c1Br)Nc1ncn[nH]1 | 15 | -11 | -5 | -5 | 6 | 19*
CC(=O)n1cc([C@H]2C=C(C(=O)NCc3ccccc3)O[C@@H](OCc3ccc(CO)cc3)C2)c2ccccc21 | -11 | 12 | -6 | -8 | 12 | 5
Cc1onc(-c2ccccc2)c1C(=O)NNC(=O)c1ccccc1 | -15 | 12 | -2 | 10 | -17 | 0
Cc1cc(C)c2c(CN3CCN(Cc4ccc5c(c4)OCO5)CC3)cc(=O)oc2c1C | -6 | 16 | -4 | -8 | -12 | 0
